The OligoGym collection

Each sequence was assayed against AATK (assay: pooled miR-30 sensor sort-seq; sequence = guide strand). Details: shRNA.
Note: reference of the scale not given here.

Sequence	sensor-assay potency score (higher = more potent)
ATAGTCACCAATCTTCACCGTC	0.047
TTGCGTTCCAGGTCCTCGCAGA	-0.188
TTCTGATCTCAGCGGAACCGGG	-1.21
TTGTACTCAAAATTGAGGCCTC	0.126
TAGTCCTCTCTGTACTTGCAGT	-1.18
TAGTTCTCGGTGTCATAGCCAC	-0.895
AACTGCATCACCTCGTACCAGC	-1.29
TTCACCGTCAGGTCAGCCGTGA	-0.0686
TAGCTCATCCTCGCCAGTCAGC	-1.1

The sequences below were run against ABCA10 in the same assay as above. Details: shRNA.

Sequence	sensor-assay potency score (higher = more potent)
TTCTTTTATAACATTTCTGATT	-1.16
TTGAACATCTTCATCTTCTTCT	1.07
TATCACTAAATATAACTCCCAC	-0.516
TTAGACAGAAATACTTTCCTAT	0.661
TTCTTCTTCGGGCTCTTCCGGA	-0.863
TATTCTTTTATAACATTTCTGA	0.0597
TTATTTTTTCTCCACTTGCGAA	-1.28
TTTATTTTAGCAAATACCCTGA	-0.0638
TTTATCATCAACATTTCCCAGC	-0.195
TTCATTTATTCTATTGTCCAGA	-0.279
TTATTAACGATTAACAGGCTGG	-0.301
